In ChEMBL document CHEMBL4808148, “HDAC6 screening dataset using tau-based substrate in an enzymatic assay yields selective inhibitors and activators” (2021) one finds inhibition data, which are given here for 60 compounds.

Values joined by “and” are separate entries in the source; they are usually repeats but may differ in a detail not shown here. Identical values can stand only once. Among all 5,600 compounds or so, about 150 (2.7%) showed an effect of 50% or more. The full list was thinned out, with strong results kept by preference. Positions of bridges follow the written chain, without caps; N, C: chain ends. Non-standard residues stand in square brackets, D forms with d. Residues, ends and D or L forms follow the SMILES beside them. *: point of attachment. NMeF = CN[C@@H](Cc1ccccc1)C(=O)O; X4 = CCC(C)C(N)C1=NC(C(=O)*)CS1; dOrn = NCCC[C@@H](N)C(=O)O

In experiment [1] the target is T1, Protein deacetylase HDAC6 (Homo sapiens) (UniProt Q9UBN7).
T1 sequence (whole entry): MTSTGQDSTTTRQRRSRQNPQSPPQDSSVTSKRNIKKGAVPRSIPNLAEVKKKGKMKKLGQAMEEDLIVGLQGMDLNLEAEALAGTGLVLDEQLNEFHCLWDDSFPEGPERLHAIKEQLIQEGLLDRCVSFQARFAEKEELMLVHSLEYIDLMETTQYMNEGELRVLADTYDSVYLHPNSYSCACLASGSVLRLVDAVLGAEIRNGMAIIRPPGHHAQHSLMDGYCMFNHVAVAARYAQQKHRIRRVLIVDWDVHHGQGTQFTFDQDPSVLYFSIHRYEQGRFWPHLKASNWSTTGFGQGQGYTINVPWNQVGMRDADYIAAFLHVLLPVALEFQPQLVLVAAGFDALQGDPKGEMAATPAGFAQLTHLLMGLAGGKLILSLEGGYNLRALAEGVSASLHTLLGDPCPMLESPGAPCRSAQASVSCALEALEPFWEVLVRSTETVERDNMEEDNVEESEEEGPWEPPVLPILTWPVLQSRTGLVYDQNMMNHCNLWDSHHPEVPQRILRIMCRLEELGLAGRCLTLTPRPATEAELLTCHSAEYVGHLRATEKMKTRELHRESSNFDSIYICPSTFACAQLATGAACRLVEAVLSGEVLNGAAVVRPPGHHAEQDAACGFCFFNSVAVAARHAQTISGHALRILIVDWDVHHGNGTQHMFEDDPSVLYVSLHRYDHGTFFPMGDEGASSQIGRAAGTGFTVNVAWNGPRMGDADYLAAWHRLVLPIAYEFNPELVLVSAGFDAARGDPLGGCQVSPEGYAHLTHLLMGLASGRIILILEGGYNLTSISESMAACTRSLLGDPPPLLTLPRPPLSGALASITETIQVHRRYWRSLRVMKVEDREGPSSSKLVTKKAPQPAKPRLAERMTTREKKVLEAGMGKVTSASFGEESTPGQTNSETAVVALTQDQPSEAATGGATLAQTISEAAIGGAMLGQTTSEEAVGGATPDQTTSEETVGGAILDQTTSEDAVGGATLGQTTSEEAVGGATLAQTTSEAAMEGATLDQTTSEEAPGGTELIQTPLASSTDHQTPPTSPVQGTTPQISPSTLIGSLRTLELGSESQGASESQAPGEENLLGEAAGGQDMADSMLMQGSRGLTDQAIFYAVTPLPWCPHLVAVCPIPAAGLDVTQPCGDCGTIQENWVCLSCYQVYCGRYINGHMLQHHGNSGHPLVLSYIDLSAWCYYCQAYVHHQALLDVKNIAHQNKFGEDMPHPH
Particulars: at 10 µM.

Experiment [2] deals with Protein deacetylase HDAC6 (Homo sapiens) (UniProt Q9UBN7). Particulars: at 10 µM. This is another data set of the same source.

What is called inhibition is the drop in the measured response relative to a control, in per cent. Regarding `COc1cc(C(=O)NCCCCCC(=O)O)cc(OC)c1OC`, the inhibition in experiment [1] is -4.19%.

Take `COCc1nnc(N2CC(Oc3ccc(F)cc3Cl)C2)n1-c1ccc(OC)nc1`: the inhibition in experiment [1] was found to be -0.3%.

In the case of `CCC(CC)O[C@@H]1C=C(C(=O)O)C[C@H](N)[C@H]1NC(C)=O`, the inhibition in experiment [1] stood at 0.57%.

Regarding `c1ccc(CN2CCC3(CCc4ccccc43)CC2)cc1`, the inhibition in experiment [1] was found to be -2.02%.

On to `CNC(=O)c1ccccc1Nc1nc(Nc2ccc3c(c2OC)CCC[C@H](N2CCN(CCO)CC2)C3)ncc1Cl`, for which the inhibition in experiment [1] was 83%.

As to `O=C(O)c1ccccc1O`, in experiment [1], the inhibition came out at 3.65%.

For `CC(C)(O)CC(=O)O`, the inhibition in experiment [1] amounted to 1.27%.

For `COC(=O)C1=C(C)N(C)C(C)=C(C(=O)OC)C1c1ccc(C(F)(F)F)cc1`, in experiment [1], the inhibition is 1.92%.

In the case of `CSc1nc2ccc3nc(NC(=O)C(c4ccccc4)c4ccccc4)sc3c2s1`, in experiment [1], the inhibition is -1.3%.

Consider `Cc1cc(O)c2c(c1)C(=O)c1cc(O)cc(O)c1C2=O`, for which the inhibition in experiment [1] turned out to be 90.2%.

Turning to `Cc1oc(-c2ccccc2)nc1CCOc1ccc(CC2SC(=O)NC2=O)c2sccc12` (stereo not given), in experiment [1], the inhibition is -4.87%.

On to `NC[C@@H]1O[C@H](O[C@H]2[C@@H](O)[C@H](O[C@@H]3[C@@H](O)[C@H](N)C[C@H](N)[C@H]3O[C@H]3O[C@H](CO)[C@@H](O)[C@H](O)[C@H]3N)O[C@@H]2CO)[C@H](N)[C@@H](O)[C@@H]1O`, for which the inhibition in experiment [1] amounted to 80.2%.

For `NC[C@H]1O[C@H](O[C@H]2[C@H](O)[C@@H](O[C@H]3O[C@H](CO)[C@@H](O)[C@H](N)[C@H]3O)[C@H](N)C[C@@H]2N)[C@H](N)C[C@@H]1O`, the inhibition in experiment [1] stood at -5.82%.

As to `O=C(OCCO)c1ccccc1O`, in experiment [1], the inhibition was 0.47%.

In the case of `COc1ccc(S(=O)(=O)N2CCCN(S(=O)(=O)c3ccc(OC)c(OC)c3)CC2)cc1OC`, in experiment [1], the inhibition is -6.17%.

For the compound `O=C(/C=C/c1ccc2ccccc2n1)c1ccncc1`, the inhibition in experiment [1] amounted to 77.3%.

Take `CN(C)C(=S)SC(=S)N(C)C`: in experiment [1], the inhibition was found to be 12.2%.

As for `CC(=O)OC[C@H](N)C(=O)O`, the inhibition in experiment [1] turned out to be 3.65%.

In the case of `CC1CCC2C(C)(C)C3CC12CCC3(C)O` (stereo not given), the inhibition in experiment [1] was 3.35%.

As to `CS(=O)(=O)Nc1ccc(-c2coc3cc(OCc4cccc(C(=O)O)c4)ccc3c2=O)cc1`, in experiment [1], the inhibition worked out at 57.5%.

Take `CC(C)C1=C2[C@H]3CC[C@@H]4[C@@]5(C)CC[C@H](OC(=O)CC(C)(C)C(=O)O)C(C)(C)[C@@H]5CC[C@@]4(C)[C@]3(C)CC[C@@]2([C@@H](O)CN(CCN(C)C)Cc2ccc(Cl)cc2)CC1=O`: the inhibition in experiment [1] is -0.39%.

Turning to `CNC[C@@H]1CC[C@@H](N)[C@H](O[C@H]2[C@H](O)[C@@H](O[C@H]3OC[C@](C)(O)[C@H](NC)[C@H]3O)[C@H](N)C[C@@H]2N)O1`, the inhibition in experiment [1] was found to be -3.43%.

Turning to `CC(NC(=O)[C@@H](N)Cc1ccc(O)cc1)C(=O)NCC(=O)N(C)[C@@H](Cc1ccccc1)C(=O)N[C@H](CO)CC[S+](C)[O-]` (stereo in doubt), the inhibition in experiment [1] amounted to 2.35%.

With `Cc1cccc(C)c1NC(=O)[C@H]1CCCCN1C`, the inhibition in experiment [1] was 2.44%.

Take `O=c1c2c[nH]c3ccccc3c-2nn1-c1ccc(Cl)cc1`: the inhibition in experiment [1] was found to be 37.8%.

On to `NC1CCC(N[C@@H]2C[C@H]2c2ccccc2)CC1` (stereo not given in full), for which the inhibition in experiment [1] is -0.23%.

For `Cc1[nH]c(/C=C2\C(=O)Nc3cc(-c4ccccc4)ccc32)c(C)c1CCC(=O)O`, the inhibition in experiment [1] is 96.4%.

With `CO/N=C(/C(=O)N[C@@H]1C(=O)N2C(C(=O)O)=C(Cn3ccc(=N)n3CCO)CS[C@H]12)c1csc(N)n1`, in experiment [1], the inhibition was -0.61%.

Regarding `CCC(=O)O[C@]1(C(=O)COC(C)=O)CC[C@H]2[C@@H]3C[C@H](C)C4=CC(=O)C=C[C@]4(C)[C@H]3[C@@H](O)C[C@@]21C`, the inhibition in experiment [1] turned out to be 1.57%.

On to `Cn1ncc2c(N3CCOCC3)nc(-c3cccc(O)c3)nc21`, for which, in experiment [1], the inhibition amounted to -1.99%.

As for `O=C(O)c1ccccc1S`, in experiment [1], the inhibition worked out at -3.38%.

Turning to `CCC[S+]([O-])c1ccc2[nH]c(NC(=O)OC)nc2c1` (stereo not given), the inhibition in experiment [1] came out at 68.9%.

GADOBUTROL, CHEMBL2218860: the inhibition in experiment [2] is 27.5%.

Regarding `COc1cccc(OC)c1-c1ccc(C[C@H](NC(=O)c2c(Cl)cccc2Cl)C(=O)O)cc1`, the inhibition in experiment [1] was found to be -2.4%.

Take `O=C(CCCS)NC1CCN(C(=O)COc2ccc(Cl)cc2Cl)CC1`: the inhibition in experiment [1] is 7.84%.

Take `CN[C@@H]1[C@@H](O[C@H]2O[C@H](CO)[C@@H](N)[C@H](O)[C@H]2O)O[C@H]2C[C@@H](N)[C@H](O[C@H]3[C@H](O)[C@@H](O)[C@H](N)C[C@@H]3N)O[C@@H]2[C@@H]1O`: the inhibition in experiment [1] was 10.2%.

Regarding `CCOc1c(N2CCOCC2)cnn(C)c1=O`, the inhibition in experiment [1] stood at 2.39%.

On to `CCOC(=O)[C@H](CCc1ccccc1)N[C@@H](C)C(=O)N1Cc2cc(OC)c(OC)cc2C[C@H]1C(=O)O`, for which the inhibition in experiment [1] is -3.25%.

In the case of `COc1ccc(Nc2ccn(-c3ccccc3)n2)cc1`, in experiment [1], the inhibition was determined as 66.8%.

`CS(=O)(=O)c1ccc(-c2cnc(N)c(C(=O)Nc3ccccc3)n2)cc1`: the inhibition in experiment [1] was 2.63%.

In the case of `COc1ccc(NS(=O)(=O)c2ccc(/N=N/c3ccc(O)c(C(=O)O)c3)cc2)nn1`, the inhibition in experiment [1] turned out to be -4.06%.

Consider `CCO[C@@H](Cc1ccc(OCCn2c(C)ccc2-c2ccc(SC)cc2)cc1)C(=O)O`, for which the inhibition in experiment [1] is 46.3%.

Turning to `CN[C@@H](CCCNC(=N)N)C(=O)O`, the inhibition in experiment [1] was -8.08%.

With `O=C(O)c1cc(/N=N/c2ccc(O)c(C(=O)O)c2)ccc1O`, the inhibition in experiment [1] is 95.1%.

With `CCOC(=O)Nc1nc2ccccc2[nH]1`, the inhibition in experiment [1] was 20.3%.

Regarding `Cc1cc(/C=c2/sc3nc4ccccc4n3c2=O)c(C)n1-c1ccccc1`, the inhibition in experiment [1] is -1.28%.

For `O=[N+]([O-])c1cn2c(n1)OC[C@@H](OCc1ccc(-c3ccc(OC(F)(F)F)cc3)nc1)C2`, in experiment [1], the inhibition was 4.86%.

In the case of `O=C(Oc1ccccc1)c1ccccc1O`, in experiment [1], the inhibition was found to be 59.6%.

As to `c1cc(-c2cnn3cc(-c4ccc(N5CCNCC5)cc4)cnc23)c2cccnc2c1`, the inhibition in experiment [1] amounted to -3.93%.

Turning to `O=C(NO)c1cnc(N2CCN(S(=O)(=O)c3ccc4ccccc4c3)CC2)nc1`, the inhibition in experiment [1] amounted to 96.2%.

With `CNC(=O)N(C)N=O`, the inhibition in experiment [1] was found to be -4.29%.

As for `CCC(C)C(N)C1=NC(C(=O)N[C@@H](CC(C)C)C(=O)N[C@H](CCC(=O)O)C(=O)N[C@H](C(=O)N[C@H]2CCCCNC(=O)[C@H](CC(N)=O)NC(=O)[C@@H](CC(=O)O)NC(=O)[C@@H](Cc3cnc[nH]3)NC(=O)[C@@H](Cc3ccccc3)NC(=O)[C@@H]([C@H](C)CC)NC(=O)[C@@H](CCCN)NC2=O)[C@@H](C)CC)CS1` (stereo not given in full) (X4-L[dE]IK[dOrn][dI][dF][dH][dD]N; lactam 4-C), in experiment [1], the inhibition stood at 25.1%.

Regarding `COCCN1CCC(C(=O)NO)(S(=O)(=O)c2ccc(Oc3ccc(OC(F)(F)F)cc3)cc2)CC1`, in experiment [1], the inhibition is 1.97%.

Turning to `CN1C[C@@H]2CN(c3ccc(-c4ccccc4)nn3)C[C@@H]2C1`, the inhibition in experiment [1] is 57.6%.

Take `O=C(/C=C/c1ccc2ccc(C(F)(F)F)cc2n1)c1ccncc1`: the inhibition in experiment [1] is -2.03%.

In the case of `CSCC[C@H](NC(=O)[C@H](CC(C)C)NC(=O)[C@@H](Cc1c[nH]c2ccccc12)NC(=O)[C@H](Cc1ccccc1)N(C)C(=O)[C@@H](Cc1c[nH]c2ccccc12)NC(=O)[C@@H](N)CCCNC(=N)N)C(N)=O` (H-R[dW][NMeF][dW]LM-NH2), the inhibition in experiment [1] was -6.35%.

For `O=C(N[C@H]1CCN(C(=O)c2cc(C(F)(F)F)cc(C(F)(F)F)c2)[C@H](Cc2ccc(Cl)cc2)C1)c1ccnc2ccccc12`, the inhibition in experiment [1] was -1.37%.

Consider `N=C(N)Nc1ccc(C(=O)Oc2ccc3cc(C(=N)N)ccc3c2)cc1`, for which the inhibition in experiment [1] stood at 98.3%.

For COLISTIN SULFATE, CHEMBL6067482, the inhibition in experiment [2] was -5.33% and -3.72%.

For `CC/C(=C(/CC)c1ccc(OP(=O)(O)O)cc1)c1ccc(OP(=O)(O)O)cc1`, in experiment [1], the inhibition was determined as -0.19%.
